Screens deposited in PubChem by National Center for Advancing Translational Sciences (NCATS).
IkB signaling: inhibitors of IkB signaling in ABC-DLBCL cells | 110,000 tested, 0.04% active | AID 445 | ABC-DLBCL IkBa-CBG/CBR dual luciferase ratio, 4 h; response scale: scaled: untreated 0%, proteasome inhibitor 100% | Potency, µM (titrated, usually from 57.1 µM), for inactives: top-dose IkBa stabilization activation; active means well fitted curve in the direction sought with a large enough effect in the signal ratio, not every such curve was filed as active; inconclusive means small, poorly fitted or top-dose-only effect, or a change in a side signal; the % refers to the signal ratio;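 further: the direction sought is a rising ratio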
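Luminescence ratio of IκBα-fused green versus native red beetle luciferase in OCI-Ly3 cells, 4 h post-doxycycline with compound; red signal alone, scaled from basal (0%) to zero light (-100%), flagged nonspecific or cytotoxic effects.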
ERK AVP inh: blocks ERK signaling stimulated by vasopressin; HEK293-V1b, vasopressin-stimulated pERK AlphaScreen; Potency, µM (doses to about 57.5 µM), for inactives: at the top dose activity, negative = inhibition, actives largely listed as inhibitors; 72,000 tested, 0.99% active; further: on the % scale 0 is the no-effect control and ±100 the full control effect; nearly all actives have a fitted effect of over 55% in size
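HEK293 cells stably expressing V1b receptor, preincubated 30 min at 37 °C with compound, then stimulated 5 min with 25 nM vasopressin. Phospho-ERK by AlphaScreen SureFire after 5 h RT; normalized to DMSO and vasopressin; AC50 by Hill fit.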
CRE-bla Fsk: CRE-bla signaling modulation under forskolin stimulation; CHO CRE-bla reporter (cAMP response element driving beta-lactamase), forskolin EC10, beta-lactamase ratio; 71,000 tested, 2.5% active; Potency, µM (titrated, usually from 38.2 µM), without a hit: at the top dose activity change, negative = inhibition, actives largely listed as activators; active means well fitted activation curve with a large enough effect in the signal ratio, with a control signal flat, not every such curve was filed as active; inconclusive means small, poorly fitted or top-dose-only effect, or effect the other way, or a change in a side signal; the % refers to the signal ratio; further: % of control where 0% means no effect
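AC50 values, positive or negative, reflect shifts in EC10 NKH 477-induced CRE-bla reporter activity in CHO cells. Incubation lasted 3 h at 37 °C before CCF4 substrate (2 h, room temperature) and ratiometric 460/530 nm reading.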
TSHR agonist: agonists of human thyroid stimulating hormone receptor. P16473. HEK293-CNG-TSHR cells (CNG channel as cAMP sensor), membrane potential dye, cAMP. Potency, µM (highest dose often 57.1 µM), inactives show top-dose activation, most hits filed as activators. 73,000 tested, 0.48% active; active means well fitted activation curve with a large enough effect in the main read-out, with a control signal flat, not every such curve was filed as active; inconclusive means small, poorly fitted or top-dose-only effect, or a change in a side signal; inactive means no such curve, though single readings can be large or run the other way; % of control where 0% means no effect;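 further: the control signal comes from parental cells without the receptor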
Target sequence (P16473 whole entry, looked up): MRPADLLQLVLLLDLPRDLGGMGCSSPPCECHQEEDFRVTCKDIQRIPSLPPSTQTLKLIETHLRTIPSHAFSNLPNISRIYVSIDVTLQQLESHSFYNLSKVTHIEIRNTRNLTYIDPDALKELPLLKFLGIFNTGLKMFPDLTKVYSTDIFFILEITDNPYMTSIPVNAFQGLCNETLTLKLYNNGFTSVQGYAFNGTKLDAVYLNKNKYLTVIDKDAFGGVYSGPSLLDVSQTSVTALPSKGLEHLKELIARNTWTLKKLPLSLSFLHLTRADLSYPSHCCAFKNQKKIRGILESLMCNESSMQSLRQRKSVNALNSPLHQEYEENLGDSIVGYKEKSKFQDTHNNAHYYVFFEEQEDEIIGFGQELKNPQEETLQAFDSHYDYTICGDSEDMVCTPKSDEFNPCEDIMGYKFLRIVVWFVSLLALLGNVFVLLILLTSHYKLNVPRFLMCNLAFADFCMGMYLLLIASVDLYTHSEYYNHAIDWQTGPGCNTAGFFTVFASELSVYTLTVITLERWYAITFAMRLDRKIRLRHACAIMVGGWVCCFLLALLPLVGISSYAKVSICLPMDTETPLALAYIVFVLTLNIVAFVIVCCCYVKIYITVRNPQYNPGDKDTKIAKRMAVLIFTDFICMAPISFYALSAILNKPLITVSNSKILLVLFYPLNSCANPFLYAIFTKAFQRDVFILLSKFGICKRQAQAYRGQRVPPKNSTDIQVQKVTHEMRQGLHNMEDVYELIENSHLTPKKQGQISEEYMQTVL
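HEK 293 cells stably expressing TSHR and a modified CNG channel, with CNG-only parental cells as counterscreen, were preloaded 60 min at room temperature with membrane potential dye containing 100 uM RO 20-1724. Compound exposure was 30 min, and depolarization was read as fluorescence at 590 nm.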
HEK293 cAMP ctrl: counter-screen for TSHR agonists: cAMP increase in parental HEK293 | parental HEK293 CNG cAMP sensor, membrane potential fluorescence | 73,000 tested, 2.5% active | Potency, µM (top dose mostly 57.1 µM), for the others: at the highest dose activation, usual class: activators; further: % of control where 0% means no effect; nearly all actives have a fitted effect of over 55% in size
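Parental HEK 293 cells stably expressing a cAMP-gated CNG channel were loaded with membrane potential dye containing 100 uM RO 20-1724 for 60 min. Compound added for 30 min; depolarization read as fluorescence intensity at 590 nm.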
* marks the source's active call; other numbers are inactive results; ? = inconclusive; . = no result given; [ ] = dose if it differs, or a comment. Shown are actives, neighbours in structure and some others; about 3.6% of the full set was active somewhere. Unless noted, the call rests on the fitted dose curve; in most records, active means well fitted curve in the direction sought with a large enough effect; inconclusive means small, poorly fitted or top-dose-only effect, or another doubt; inactive means no such curve, though single readings can be large; an effect the other way counts as inactive or inconclusive. Potency means the concentration at half of the fitted maximal effect.

SMILES	IkB signaling	ERK AVP inh	CRE-bla Fsk	TSHR agonist	HEK293 cAMP ctrl
Cc1ccc(S(=O)(=O)N2CCN(C(=O)CN3CCOCC3)C2c2ccccc2)cc1 (stereo unspecified)	2.0%	-14.3%	5.4%	?	20µM*
CCOC(=O)C1C(=O)CC(C)(O)C(C(=O)OCC)C1/C=C/c1ccccc1 (stereo unspecified)	2.2%	-9.8%	3.7%	?	5.01µM*
CCOC(=O)c1[nH]c2ccccc2c1NC(=O)c1cc(OC)c(OC)c(OC)c1	2.6%	-25.1%	3.16µM*	10.2%	-6.9%
CCOC(=O)c1c(C)cc(O)c(C)c1O	.	21.0%	.	.	.
O=c1oc2ccccc2n1CCn1c2ccccc2c2nc3ccccc3nc21	0.0%	6.2%	7.7%	?	7.94µM*
c1ccc(-c2oc3ncnc(NCCCn4ccnc4)c3c2-c2ccccc2)cc1	?	25.1µM*	?	?	?
CCCn1c(SCc2ccccn2)nc2c1c(=O)n(C)c(=O)n2C	-0.8%	-26.3%	?	4.8%	6.4%
CCOC(=O)C1CCN(S(=O)(=O)c2cnc[nH]2)CC1	-1.6%	-3.3%	-6.9%	-2.4%	9.1%
CCOc1ncccc1C(=O)NCC1COc2ccccc2O1 (stereo unspecified)	-2.6%	-25.9%	3.98µM*	?	?
O=C(C1CC1)N1CCN=C1SCc1cccc(F)c1	-2.1%	31.4%	-5.9%	4.8%	14.3%
CC(C)CCNC(=O)c1cnn2c(C(F)(F)F)cc(-c3ccco3)nc12	-1.2%	-14.1%	5.01µM*	-0.2%	28.5%
O=c1[nH]c2ccccc2n1CCCSCCCn1c(=O)[nH]c2ccccc21	?	31.6µM*	-14.4%	.	23.5%
CN(C)S(=O)(=O)c1ccc(S(=O)(=O)N(Cc2ccco2)Cc2ccccc2Cl)cc1	0.2%	3.4%	17.5%	?	12.6µM*
COc1cccc(-c2nn(C)c3sc(C(=O)Nc4ccc5c(c4)OCCO5)cc23)c1	?	17.3%	1.26µM*	28.6%	14.6%
c1ccc(-c2onc3cc4c(cc23)OCCO4)cc1	?	?	13.3%	?	?
CCCOc1ccc(CC2C(=O)Nc3ccc(Br)cc32)cc1 (stereo unspecified)	-0.6%	.	.	.	.
CCc1ccc(NC(=O)CSc2nc(C)c(C(=O)Nc3ccc(Cl)cc3)c(-c3ccc(OC)cc3)c2C#N)cc1	3.6%	.	.	.	.
C=CS(=O)(=O)c1ccc(Oc2ccc(S(=O)(=O)C=C)cc2)cc1	?	2.51µM*	?	?	?
Cc1cc(NC(=O)CSc2nc(-c3cccs3)cc(C(F)(F)F)n2)no1	0.7%	-5.0%	3.16µM*	9.2%	17.8%
COc1ccc(C2CC(=O)c3c([nH]c(C(=O)OCc4ccccc4)c3C)C2)cc1 (stereo unspecified)	-2.3%	.	.	.	.
Cc1sc2nc(CSc3nc4ccccc4c(=O)n3CCCN3CCOCC3)[nH]c(=O)c2c1C	-0.6%	15.4%	2.51µM*	4.8%	9.3%
CCCn1c(-c2ccc(OC)cc2)nc2ccccc21	?	-24.9%	0.3%	?	25.1µM*
O=C(Nc1ccc2c(c1)OCO2)C1CCN(S(=O)(=O)c2cccs2)CC1	0.1%	?	3.16µM*	-4.5%	-2.6%
Cc1ccc(Nc2c(C(C)C)c(C)c(C#N)c3nc4ccccc4n23)cc1	-8.0%	.	.	.	.
Cc1ccc(-n2c(C)c3c(C)nnc(C)c3c2C)cc1	1.1%	-17.1%	0.2%	?	?
SMILES	IkB signaling	ERK AVP inh	CRE-bla Fsk	TSHR agonist	HEK293 cAMP ctrl
COCCN(CCOC)c1nc(C)nc2c1nc(-c1ccccc1)n2CCN1CCOCC1	.	-20.6%	12.6µM*	?	?
O=C(Cc1cccs1)Nc1nc(-c2ccccc2)cs1	?	10µM*	-2.1%	22.2%	28.8%
CCCn1c2ccccc2c2cnn(CC(=O)NCCc3ccccc3)c(=O)c21	-0.8%	.	.	.	.
CN(C)c1ncnc2ccc(-c3ccoc3)cc12	-3.0%[11.4 µM]	?	-17.6%	17.1%	7.5%
CN(Cc1ccccc1)C(=O)CN(C1CCCCC1)S(C)(=O)=O	-2.3%	?	3.98µM*	15.5%	1.4%
Cc1cccc(CSC2=NCCN2C(=O)c2ccc(Br)o2)c1	4.8%	21.7%	?	?	31.6µM*
O=[N+]([O-])c1cccc(I)c1	-1.7%	-9.5%	3.7%	1.2%	21.2%
